According to PubChem BioAssay (NCATS):
“And” between values parts separate entries of the source, which are not always exact repeats. Equal entries are not always repeated. Inconclusive results are not listed. The source holds several records for some structures; these can differ, active in one and inactive in another. Values without a mark were called inactive. The source made the active and inactive calls. Calls come from the whole dose curve; as a rule, active = well fitted inhibition curve with a large enough effect; inconclusive = small, poorly fitted or top-dose-only effect; inactive = flat fitted curve, though single readings scatter.

What was measured:
Experiment in all cases: Cytotoxic Profiling of Annotated Libraries Using Quantitative High-Throughput Screening (AID 1296008); note: nearly all actives have a fitted effect of over 60% in size
Details in all cases: Five cell lines viability, CellTiter-Glo ATP luminescence, 48-72 h; max response: active compounds read low
[1] = tested on: CRL-7250
Procedure, shortened: (§1)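 Compounds were pin-transferred onto cells and incubated 48 or 72 hr at 37 degree Celsius, 95% humidity. CellTiter-Glo was added, plates sat 10 min at room temperature, then ATP-coupled luminescence was imaged as the viability read-out.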

[2] = tested on: HaCat
Procedure, shortened: as §1

[3] = tested on: HEK293
Procedure, shortened: as §1
% is set by controls: 0 for no effect and ±100 for the full control effect; potency is the fitted concentration of half-maximal effect.

For `Cn1cc(C[C@@H](N)C(=O)O)c2ccccc21`, the Potency [1] was 5.75 µM (active) and the outcome [2] was “inactive”.
`Cn1cnc(=N)c2[nH]cnc21` was tested, and the Potency [1] was 8.33 µM (active) and the Potency [2] was 13.2 µM (active).
With `COc1ccc(S(=O)(=O)Nc2cccnc2Nc2ccc(O)cc2)cc1` the Potency [1] was 3.66 µM (active), the Potency [3] was 0.935 µM (active) and the Potency [2] was 20.9 µM (active). For the same compound, the max response [2] was -5.46%.
`COc1ccc(CCC(=O)c2c(O)cc(O[C@@H]3O[C@H](CO)[C@@H](O)[C@H](O)[C@@H]3O[C@@H]3O[C@@H](C)[C@H](O)[C@@H](O)[C@@H]3O)cc2O)cc1O` was tested, and the max response [1] was -4.09%, the max response [3] was -11.6% and the outcome [2] was “inactive”.
For `CC(=CC(=O)Nc1ccccc1C(=O)O)c1ccc2ccccc2c1`, the max response [1] was -3.34% and the outcome [2] was “inactive”.
For `C[C@@H](NCc1cc2ccccc2[nH]1)c1cccc2ccccc12`, the max response [1] was 3.32%, the max response [3] was -2.05% and the outcome [2] was “inactive”.
In the case of `CC(N[C@H]1CCCC[C@H]1NC(=O)c1ccc(Cl)cc1)c1cccc2ccccc12` (stereo partly drawn), the max response [1] is reported as 2.81% and the outcome [2] is reported as “inactive”.
`O=C1NC(=O)[C@@H](c2cn3c4c(cccc24)CCC3)[C@H]1c1c[nH]c2ccccc12` was tested, and the Potency [1] was 13.2 µM (active), the Potency [3] was 0.662 µM (active) and the outcome [2] was “inactive”.
With `C=CC(=O)Nc1ccc2ncnc(Nc3ccc(OCc4cccc(F)c4)c(Cl)c3)c2c1` the Potency [1] was 14.6 µM (active) and the Potency [2] was 1.87 µM (active) and 580 nM (active).
With `C[C@@]12C(=O)OC(=O)[C@@]1(C)C1CCC2O1` the Potency [1] was 5.26 µM (active), the Potency [3] was 8.33 µM (active) and the Potency [2] was 26.4 µM (active).
In the case of `Nc1ncn([C@@H]2O[C@H](CO)[C@@H](O)[C@@H]2O)c(=O)n1`, the Potency [1] is reported as 5.26 µM (active), the Potency [3] is reported as 4.18 µM (active) and the max response [2] is reported as -5.4%.
With `NC(=O)Nc1cc(-c2ccc(CN3CCOCC3)cc2)sc1C(N)=O` the Potency [1] was 13.2 µM (active), the Potency [3] was 5.26 µM (active) and the Potency [2] was 0.332 µM (active).
For `CN(C)c1ccc2cc(C(=O)N[C@@H](CCCN=C(N)CCl)C(=O)NCc3ccccc3)ccc2c1`, the Potency [1] was 18.7 µM (active) and the max response [2] was -9.24%.
With `CS(=O)(=O)N1CCc2c(-c3cnc(N)nc3)nc(N3CCOCC3)nc21` the Potency [1] was 0.935 µM (active) and the Potency [2] was 1.16 µM (active).
With `COc1cc(C)c(C=CC(C)=CC=CC(C)=CC(=O)O)c(C)c1C` the max response [1] was -4.27%, the max response [3] was -16.6% and the outcome [2] was “inactive”.
In the case of `C=CCNC1=C2C[C@@H](C)C[C@H](OC)[C@@H](O)[C@@H](C)C=C(C)[C@H](OC(N)=O)[C@@H](OC)C=CC=C(C)C(=O)NC(=CC1=O)C2=O`, the Potency [1] is reported as 0.296 µM (active), the Potency [3] is reported as 0.935 µM (active) and the Potency [2] is reported as 0.59 µM (active).
`CCOC(=O)[C@@H](N)Cc1ccc(-c2cc(O[C@H](c3ccc(Cl)cc3-n3ccc(C)n3)C(F)(F)F)nc(N)n2)cc1` gave a max response [1] of -8.01%, a max response [3] of -5.12% and a max response [2] of 1.01%. The outcome [2] was “inactive”.
In the case of `CC(C=CC(=O)NO)=C[C@@H](C)C(=O)c1ccc(N(C)C)cc1`, the Potency [1] is reported as 5.26 µM (active), the Potency [3] is reported as 1.05 µM (active) and the Potency [2] is reported as 2.96 µM (active).
`Cc1cn([C@@H]2O[C@H](CO)[C@@H](O)[C@H]2F)c(=O)[nH]c1=O` showed a max response [1] of -5.97%, a max response [3] of -1.3% and a max response [2] of -13.3%.
In the case of `CC(C)(O)[C@H]1CC[C@@](C)([C@H]2[C@@H](O)C[C@@]3(C)[C@@H]4C[C@H](O[C@@H]5O[C@H](CO)[C@@H](O)[C@H](O)[C@@H]5O)[C@H]5C(C)(C)[C@@H](O[C@@H]6OC[C@@H](O)[C@H](O)[C@@H]6O)CC[C@@]56C[C@@]46CC[C@]23C)O1`, the outcome [1] is reported as “inactive”, the max response [3] is reported as 2.98% and the max response [2] is reported as -6.06%.
With `C=CCNc1c(O)cc2c(O)c1C[C@@H](C)C[C@H](OC)[C@@H](O)[C@@H](C)C=C(C)[C@H](OC(N)=O)[C@@H](OC)C=CC=C(C)C(=O)N2` the Potency [1] was 0.0372 µM (active) and the Potency [2] was 0.372 µM (active).
Compound `C#C[C@]1(O)CC[C@@H]2[C@@H]3CCC4=CC(=O)CC[C@@H]4[C@H]3CC[C@@]21CC` has a max response [1] of -6.84%, a max response [3] of -8.15% and a max response [2] of -5.66%.
With `Cc1cc(-c2nnc3n2CCCCC3)c(C)n1-c1ccccc1` the max response [1] was -6.3%, the max response [3] was -6.24% and the outcome [2] was “inactive”.
